Hit rate of the full screen: of about 69,000 compounds, about 950 (1.4%) showed an effect of 50% or more. This excerpt belongs to a sample that is enriched for strong results.
System: Mycobacterium tuberculosis
Experiment: Cornell M. t heat shock assay; further: in the data most compounds retested in dose-response had high values
Assay type: functional, organism-based
Set-up: dose or concentration left out as unconfirmed

Point of comparison: O=C(NCC(=O)N1CC2(CCCC2)c2c(F)cccc21)C1CC1, “Percent Effect” value 55.94%. Against it:
- COCC1c2c(cnn2C)CCN1C(=O)c1cc(C)on1.O=C(O)C(F)(F)F (stereo not drawn) — lower, 28.69%
- Cc1cnccc1-c1cnn(CCNC(=O)c2ccccn2)c1C1CC1.Cl — lower, 22.13%
- CC(C)Cc1cc(C(=O)NC(C)(C)c2nnc(N)s2)n(C)n1 — lower, 18.34%
- CC(C)c1nc(CN2CCc3onc(-c4cccc(F)c4)c3C2)no1 — lower, 35.68%
- CC(C)Cc1nc(CN2CCc3onc(-c4cccc(F)c4)c3C2)no1 — lower, 52.2%
- CC(C)(C)c1nc(CN2CCc3onc(-c4cccc(F)c4)c3C2)no1 — lower, 31.99%
- CN(C)[C@@H]1CN(Cc2ccccc2O)C[C@H]1c1cn(C)c2ccccc12.Cl — lower, 12.04%
- CN(C)[C@@H]1CN(Cc2ccc(O)cc2)C[C@H]1c1cn(C)c2ccccc12.Cl — lower, 10.72%
- O=C1CCCC2=C1C(c1ccccc1F)Nc1nonc1N2 (stereo not drawn) — lower, -20.35%
- O=c1cc(CN2CCCC2)nc2n1CCCN(Cc1ccsc1)C2 — lower, -27.96%
- COCCNc1ncc(-c2cccc(F)c2)c(-c2nccn2C)n1 — lower, -4.341%
- CCOCCCNc1ncc(-c2cccc(F)c2)c(-c2nccn2C)n1 — lower, 8.299%
- Cn1ccnc1-c1nc(NC2CCCC2)ncc1-c1cccc(F)c1 — higher, 85.28%
- Cl.O=C1CC2(CCCNC2)C(=O)N1Cc1cccc(F)c1 (stereo not drawn) — lower, -11.34%
- CCN1CCn2c(C)cnc2C12CCN(C(=O)COC)CC2.O=C(O)C(F)(F)F.O=C(O)C(F)(F)F — lower, -13.45%
- CCc1nc(N)nc(N2CCCC3(CN(C)C(=O)O3)C2)c1C (stereo not drawn) — lower, -1.052%
- CNC(=O)CN1CCCC12CCN(C(=O)c1ccoc1)CC2.O=C(O)C(F)(F)F — lower, 6.336%
- Cc1nc(-c2cncnc2C2CCCNC2)no1.Cl.Cl (stereo not drawn) — lower, -15.54%
- CC(=O)N1CCCC2(C1)CN(C(=O)c1ccncc1)CCO2 (stereo not drawn) — lower, -1.478%
- COc1cccc(C(=O)N2CCOC3(CCCN(C(C)=O)C3)C2)c1 (stereo not drawn) — lower, 5.566%
- COc1ccccc1C(=O)N1CCOC2(CCCN(C(C)=O)C2)C1 (stereo not drawn) — higher, 71.6%
- Cc1noc([C@H]2C[C@@H]3CCN(c4nnc(C)s4)C[C@H]3O2)n1.O=C(O)C(F)(F)F — lower, 1.861%
- Cc1ccc(N2CCC3(CCN(C(=O)c4ccsc4)C3)CC2)nn1.O=C(O)C(F)(F)F — lower, -20.48%
- Fc1ccc(CN2CCC3(CC2)CC(c2cccnc2)CO3)cc1.O=C(O)C(F)(F)F.O=C(O)C(F)(F)F (stereo not drawn) — lower, -26.17%
- COCCN1C(=O)[C@H]2CC[C@@H]1CN(C(=O)CCc1n[nH]c(C)c1C)C2 — lower, 8.165%
- CCN(C)C(=O)c1cnc(-c2noc3cc(N4CCCCC4)ccc23)s1 — higher, 85.74%
- O=C(NC1CC1)c1cnc(-c2noc3cc(N4CCCCC4)ccc23)s1 — lower, -8.735%
- O=C(c1cnc(-c2noc3cc(N4CCCC4)ccc23)s1)N1CCCC1 — lower, -6.808%
- Cl.O=C(c1ccnc(C2CCNCC2)c1)N1CCCOCC1 — lower, -3.625%
- CNS(=O)(=O)CC(=O)N1CC2(CCCC2)c2c(F)cccc21 — lower, 13.66%
- CCS(=O)(=O)NCC(=O)N1CC2(CCCC2)c2c(F)cccc21 — lower, 17.06%
- CCCS(=O)(=O)N1C[C@@H](Oc2ncccc2F)[C@H]2OCCC[C@H]21.O=C(O)C(F)(F)F — lower, -14.35%
- Cl.Cl.O=C(N[C@@H]1CN[C@H]2CCCO[C@H]21)c1cccnc1 — lower, -32.33%
- CCc1n[nH]c(C2CN(Cc3ncc(CC)o3)CCO2)n1 (stereo not drawn) — lower, -30.6%
- COc1ccc(CNCc2ccnc(N3CCCC3)c2)c(OC)c1.Cl — lower, 15.53%
- CC(C)c1nc2c(n1C)CCN(Cc1nc(-c3ccsc3)no1)C2 — higher, 103.5%
- Cn1cnc2c1CCN(Cc1csc(-c3ccccc3F)n1)C2 — lower, 47.56%
- CC(C)c1nc2c(n1C)CCN(Cc1nc(-c3ccoc3)no1)C2 — lower, -1.716%
- COc1ccc(-c2nc(CN3CCc4c(ncn4C)C3)cs2)cc1 — higher, 174%
- c1cc(-c2nc(CN3CCc4c(ncn4C4CC4)C3)cs2)cs1 — lower, 24.33%
- Cn1cnc2c1CCN(Cc1csc(-c3ccc(F)cc3)n1)C2 — lower, 1.572%
- Cn1cnc2c1CCN(Cc1csc(-c3ccccc3)n1)C2 — lower, -8.138%
- Cn1c(C2CC2)nc2c1CCN(Cc1nc(-c3ccsc3)no1)C2 — lower, 13.01%
- Cn1cnc2c1CCN(Cc1csc(-c3ccsc3)n1)C2 — higher, 121.8%
- Cn1cc(-c2nc(CN3CCc4c(ncn4C4CC4)C3)cs2)cn1 — lower, 19.08%
- Cn1cc(-c2nc(CN3CCc4c(ncn4C)C3)cs2)cn1 — lower, -15.5%
- c1ccc(-c2nc(CN3CCc4c(ncn4C4CC4)C3)cs2)cc1 — higher, 62.99%
- COCCO[C@H]1CCN(Cc2ccsc2)[C@H]1Cc1cccnc1.O=C(O)C(F)(F)F.O=C(O)C(F)(F)F — lower, -33.79%
- CCc1noc(CN2C[C@H]3CC[C@@H]2CN(C2Cc4ccccc4C2)C3)n1 — lower, 18.74%
- COc1ccc(CC(=O)N2CC[C@@H](OC)[C@@H]2Cc2cccnc2)cc1.O=C(O)C(F)(F)F — lower, -4.792%
- CC(=O)N1C[C@@H]2CC[C@H](C1)N(S(=O)(=O)c1ccccc1Cl)C2 — lower, -21.33%
- O=C(O)C(F)(F)F.O=S(=O)(C1CC1)N1CCO[C@@H]2CC(COCc3cccnc3)C[C@H]21 (stereo partly drawn) — lower, 22.38%
- Cn1cc(N2CC3(COCCN(Cc4ccccn4)C3)OCC2=O)cn1.O=C(O)C(F)(F)F (stereo not drawn) — lower, -20.33%
- CNC(=O)C1Cn2ccnc2C2(CCN(Cc3cccs3)CC2)O1.O=C(O)C(F)(F)F.O=C(O)C(F)(F)F (stereo not drawn) — lower, -16.91%
- Cn1c(CCN2CCN(CCc3ccccc3)CC2)nc2ccccc21 — lower, 5.82%
- Cn1c(CCN2CCN(c3ccc(O)cc3)CC2)nc2ccccc21 — lower, -8.24%
- CCCc1ccc(N2CCN(Cc3nc4ccccc4n3C)CC2)cc1 — higher, 103%
